Bioassay records: PubChem BioAssay, Sanford-Burnham Center for Chemical Genomics
This is a sample that favours compounds with a hit; in the whole collection about 1.8% have one here.
SUMO HTRF inh = blocks human SUMOylation mediated by UBC9 | hit rate 0.36% among 290,000 | HTRF SUMOylation assay, SAE1/SAE2 + UBC9, in vitro | P63279 | inhibition, % at 35 µM; in the data active = inhibition above about 50%, passing the limit was not always enough
Target sequence (P63279 whole entry, looked up): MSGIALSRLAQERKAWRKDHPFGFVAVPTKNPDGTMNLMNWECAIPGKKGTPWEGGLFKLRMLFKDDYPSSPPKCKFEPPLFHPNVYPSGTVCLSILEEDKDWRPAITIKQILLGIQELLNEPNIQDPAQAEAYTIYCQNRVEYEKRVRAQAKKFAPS
PHOSPHO1 inh = PHOSPHO1 (human) inhibition; Q8TCT1; recombinant PHOSPHO1, absorbance phosphatase assay; inhibition, % at 13.3 µM; hit rate 1.1% among 290,000; in the data active = inhibition above about 60%
Target sequence (Q8TCT1 whole entry, looked up): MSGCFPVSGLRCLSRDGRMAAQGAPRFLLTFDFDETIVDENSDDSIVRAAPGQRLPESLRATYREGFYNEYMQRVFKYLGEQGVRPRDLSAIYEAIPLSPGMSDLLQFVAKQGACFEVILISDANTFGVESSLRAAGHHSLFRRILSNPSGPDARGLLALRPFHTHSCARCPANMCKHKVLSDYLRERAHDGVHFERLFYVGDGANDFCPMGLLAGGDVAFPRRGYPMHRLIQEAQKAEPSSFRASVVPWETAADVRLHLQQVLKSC
NadD inh = NadD (S. aureus) enzyme inhibition; purified NadD enzyme, colorimetric absorbance read-out; inhibition, % at 20 µM; hit rate 0.78% among 360,000; AID 602399; in the data active = inhibition above about 26%
p-CIP stab down = lowers stability of the mouse p/CIP coactivator protein | decrease of EGFP signal, % at 10 µM | F442A p/CIP-EGFP cells, EGFP fluorescence, 16 h | hit rate 0.01% among 290,000;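 active = EGFP signal decrease of at least 30% at 10 µM or well 3 SD below plate mean, unless failing retest; inactive = the rest, including hits failing retest or dose response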
Active calls of the source: *; ? = inconclusive; . = not tested or not shown.

SMILES | SUMO HTRF inh | PHOSPHO1 inh | NadD inh | p-CIP stab down
c1ccc(Nc2cc(Nc3ccccc3)[nH]n2)cc1 | -35 | 69* | 3 | 6
Cc1cc(C(=O)CSc2nc3ccccc3o2)c(C)n1CC1CCCO1 (centres undefined) | 30 | 93* | -7 | -10
Cc1ccc(NC(=S)NNC(=O)CCn2cc(C)cn2)cc1 | -3 | 69* | 0 | -20
CCCCc1ccc(NC(=O)COC(=O)c2ccc3ncsc3c2)cc1 | . | . | -8 | .
O=S(=O)(Nc1cccc(-c2ccc(N3CCCCCC3)nn2)c1)c1ccc(F)cc1 | -9 | 42 | 14 | -8
COc1cc(/C=C2/S/C(=N/S(=O)(=O)c3ccccc3)NC2=O)c([N+](=O)[O-])cc1OC | -2 | 71* | 7 | -1
Cc1nc(N)sc1-c1csc(Nc2ccccn2)n1 | 10 | 70* | 12 | 0
C=CCn1c(-c2ccccc2)c[nH]c1=S | 8 | 79* | -3 | -12
Cc1ccccc1-c1cnc(C(O)c2cccc(C)c2C)[nH]1 (centres undefined) | . | . | -3 | .
Oc1ccc(-c2n[nH]c(=S)n2Cc2ccco2)cc1 | 1 | 100* | -9 | -2
Cc1nc(N)sc1-c1csc(Nc2cc(N(C)C)ccc2Cl)n1 | . | . | 42* | .
CCN(Cc1ccccc1)C(c1cc2ccc(C)cc2[nH]c1=O)c1nnnn1CCOC (centres undefined) | 11 | 99* | 1 | 0
Cn1c(=O)[nH]c(=O)c2c1nc(SCCN1CCCCC1)n2CCCc1ccccc1 | -12 | 88* | -12 | -5
COc1ccc(-n2c(C)cc(-c3csc(NC(=O)c4ccc(S(=O)(=O)N(C)C)cc4)n3)c2C)cc1 | -3 | -16 | 34* | 7
CC1(C(=O)Nc2ccc3[nH]ncc3c2)CCN1C(=O)C1(c2ccccc2)CC1 (centres undefined) | . | . | -2 | .
CC(=NCc1cccnc1)C1=C(O)c2ccccc2C1=O | 15 | 14 | -5 | 6
CCC1S/C(=C(\C#N)C(=O)NCc2ccco2)N(c2ccc(F)cc2)C1=O (centres undefined) | 14 | 76* | -4 | -11
O=C1CCCCN1CCC(=O)N1CCCC(N2CCN(c3ccccc3)CC2)C1 (centres undefined) | . | 75* | -2 | -2
Cc1ccc(C(=O)Nc2cccnc2)cc1Cl | 9 | 27 | -2 | 1
Cc1ccc(Nc2nc(-c3sc(N)nc3C)cs2)cc1 | 0 | -11 | 15 | -3
O=C1C=CC(=O)N1c1ccccc1N1C(=O)C=CC1=O | . | . | 3 | .
O=C(NN1C(=O)CSC1=S)C(=O)NN1C(=O)CSC1=S | 96* | -50 | -2 | -14
Cc1ccc(C(=O)OCc2cc3ccccc3[nH]c2=O)cc1 | -38 | -3 | 1 | -3
Cc1noc(NS(=O)(=O)c2ccc(NC(=O)c3ccccc3NS(=O)(=O)c3ccc(F)c(F)c3)cc2)c1C | . | . | 3 | .
CCC(NC(=O)Cc1c(C)c2c(cc(C)c3c(C)c(C)oc32)oc1=O)C(=O)O (centres undefined) | 54* | 37 | -3 | -11
SMILES | SUMO HTRF inh | PHOSPHO1 inh | NadD inh | p-CIP stab down
Nc1ccc2c(c1)C(=O)C(=O)c1ccccc1-2 | ? | 62* | 6 | .
Cc1ccc(NCCCn2ccc(NC(=O)OCc3ccccc3)nc2=O)cc1C | . | . | 4 | .
CSCC[C@H](NC(=O)Cc1c(C)c2c(cc(C)c3c(C)c(C)oc32)oc1=O)C(=O)O | 57* | 23 | 6 | -12
CCc1ccc(S(=O)(=O)/N=C2\C=C(Nc3cccc(C(=O)O)c3)C(=O)c3ccccc32)cc1 | ? | 46 | 19 | -7
Nc1nccc(NCCSCc2ccccc2)n1 | . | . | -4 | .
CC1CCN(S(=O)(=O)c2ccc(C(=O)N3CCN(c4ccccc4F)CC3)cc2)CC1 | -3 | 60* | -2 | 2
CSc1nc(N)n2nccc2n1 | . | . | 10 | .
CC(=NCc1ccncc1)C1=C(O)c2ccccc2C1=O | 19 | 64* | . | -13
Cc1ccc(C(=O)ONc2ccc(N=NC(=O)c3ccccc3O)cc2)cc1 | -10 | 69* | 3 | 4
Cc1ccc([N+](=O)[O-])c(-c2n[nH]c(=S)n2-c2cccc(Cl)c2)c1 | -2 | 88* | 14 | 0
CC1(C(=O)NS(=O)(=O)c2ccc(Cl)s2)CCN1C(=O)Cc1ccc(-c2ccccc2)cc1 (centres undefined) | . | . | 3 | .
COc1cccc(C2(CSc3nnc(-c4cc(OC)c(OC)c(OC)c4)o3)OCCO2)c1 | -19 | 18 | -5 | -1
Nc1ccc(N2CCOCC2)c2nonc12 | 99* | 12 | 12 | -5
CN(c1ccccc1)S(=O)(=O)c1cccc(C(=O)OCC(=O)NCc2ccccc2)c1 | . | . | -4 | .
CCCS(=O)(=O)Nc1ccc(Nc2c3ccccc3nc3ccccc23)c(OC)c1 | . | . | 0 | .
CC1(C(=O)NC2CCCCC2)CCC(=O)N1CCOc1ccccc1 (centres undefined) | . | . | -5 | .
CCc1nc2c(OCCOC)cccn2c1N(C)C(=O)c1ccco1 | . | . | 1 | .
CCC(=O)Nc1ccc(-c2nnc(SCC(=O)Nc3nccs3)n2C)cc1 | 0 | 103* | 5 | -7
Cc1c2cc[n+](CCN3CCCCC3)cc2c(C)c2c1[nH]c1ccc(O)cc12 | . | . | 48* | .
Cc1ccccc1NC(=O)CSc1nnc(-c2ccco2)c(-c2ccco2)n1 | 65* | 41 | 15 | -21
CN1CCN(C(=O)C2Cc3c(-c4ccc5c(c4)OCO5)ccnc3O2)CC1 (centres undefined) | . | . | 1 | .
CCSCc1nnc(SCC(=O)Nc2ccc(F)cc2)n1CC | 12 | 47 | -3 | -7
CCC(C)N(C(=O)CSc1nc(-c2ccccc2)cs1)C1CCS(=O)(=O)C1 (centres undefined) | -2 | 0 | 0 | 0
Cn1c(=Nc2ccc(N3CCOCC3)cc2)ccc2ccccc21 | 14 | 96* | 5 | -8
CSc1ncc(CNc2cc([N+](=O)[O-])ccc2C)c(N)n1 | . | . | 1 | .
SMILES | SUMO HTRF inh | PHOSPHO1 inh | NadD inh | p-CIP stab down
CCc1ccc2[nH]c(=O)c(CN(Cc3ccccc3)C(=O)Nc3ccccc3OC)cc2c1 | -6 | 12 | 7 | -2
Cc1ccc2nc(CSc3nc(C)ccc3C#N)[nH]c2c1 | 21 | 100* | 2 | -6
Cc1ccc(Cc2cnc(NC(=O)c3ccco3)s2)cc1 | 0 | 12 | -1 | 4
CSc1nc(C=Nc2ccccc2Cl)c(O)n1Cc1cccc(Cl)c1 | 8 | 88* | -6 | -10
Cc1cc(/C=C2\SC(=S)NC2=O)c(C)n1-c1ccc(O)cc1 | 26 | 28 | 29 | -12
CCOc1ccc(N2CC(C(=O)NC3CCCCCC3)CC2=O)cc1 (centres undefined) | 7 | 19 | -2 | -10
O=C(O)c1ccc(-c2nc(-c3ccccc3)c(-c3cccs3)[nH]2)cc1 | 30 | 24 | -6 | 0
O=C1CSC(=S)N1/N=C/c1cc(Br)c(O)c(Br)c1 | 18 | 48 | 14 | -21
CC(C)C[C@H]1CN(CCCC[C@@H]2CNC(=O)C(=O)N2Cc2ccccc2)C(=O)C(=O)N1Cc1ccccc1 | . | . | 12 | .
